DRD3 antagonist – D3 dopamine receptor (human) antagonism. P35462. D3R cells, DiscoveRx beta-arrestin luminescence, antagonist mode; active compounds read low. max response, negative = inhibition, %. 360,000 compounds, 2.5% hits. AID 652054; in the data active = max response below about -50%
Target sequence (P35462 whole entry, looked up): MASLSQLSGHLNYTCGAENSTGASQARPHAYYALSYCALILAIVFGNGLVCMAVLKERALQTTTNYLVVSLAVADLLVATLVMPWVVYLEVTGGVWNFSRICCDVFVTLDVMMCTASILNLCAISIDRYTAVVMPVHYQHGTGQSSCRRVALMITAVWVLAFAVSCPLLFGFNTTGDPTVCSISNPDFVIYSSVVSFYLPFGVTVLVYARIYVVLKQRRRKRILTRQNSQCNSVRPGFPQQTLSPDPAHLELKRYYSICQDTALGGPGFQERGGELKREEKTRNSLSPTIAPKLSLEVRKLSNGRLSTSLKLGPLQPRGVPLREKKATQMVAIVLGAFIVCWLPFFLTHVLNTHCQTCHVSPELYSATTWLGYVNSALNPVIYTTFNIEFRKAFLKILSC
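Cells plated overnight at 1500 cells/well, then exposed to library compounds with dopamine controls for 90 minutes at 37 degrees C. DiscoveRx reagent added for 30–60 minutes at room temperature; luminescence read, quantitative HTS format.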
D1 PAM – potentiators of human D1 dopamine receptor; P21728; HEK293 TREx D1 cells, calcium flux, dopamine EC20 potentiation; potentiation, % at 10 µM; 360,000 compounds, 0.036% hits; AID 504651; in the data active = potentiation above about 30%
DRD3 agonist – agonists of human D3 dopamine receptor; max activation, %; D3R DiscoveRx beta-arrestin cells, luminescence, 90 min; P35462; 410,000 compounds, 0.58% hits; in the data active = max activation above about 30%
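Agonist-mode cell screen: cells plated at 1500/well and incubated overnight at 37 °C, then exposed to library compounds for 90 min at 37 °C. Detection reagent was added for 30–60 min at room temperature, and luminescence was read.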
D1 ag – activates the human D1 dopamine receptor | activation, % at 2 µM | 360,000 compounds, 1% hits | HEK293 T-REx D1 cells, calcium flux, agonist mode | AID 504660; in the data active = activation above about 30%
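Agonism was scored from calcium flux recorded over 180 s (1 read/s) after pintool compound addition, following a 10-cycle baseline. Cells were inducible force-coupled HEK293 TREx D1, plated overnight at 30 C and loaded with no-wash calcium dye.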
D1 antag – human D1 dopamine receptor antagonism | P21728 | HEK293 TREx D1 cells, calcium flux, dopamine EC80; active compounds read low | activity change, negative = inhibition, % at 10 µM | 360,000 compounds, 3.2% hits; in the data active = activity change below about -30%
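Using tetracycline-induced force-coupled D1 Hek293 cells and a calcium dye, signals were followed for 180 s after compound, then for 180 s after EC80 dopamine, to detect inhibitors.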
Numbers stand for hits; 0 = inactive; ? = inconclusive; - = no result shown. This is a sample that favours compounds with a hit; in the whole collection about 6% have one here.

SMILES | DRD3 antagonist | D1 PAM | DRD3 agonist | D1 ag | D1 antag
CC(=Nc1cccc(O)c1)c1sc2ccccc2c1O | 0 | 0 | 0 | 67.8 | 0
COc1ccc(-n2c(O)c(/C=N/NS(=O)(=O)c3ccc(C)cc3)c3ccccc3c2=O)cc1OC | 0 | 0 | 0 | 53 | 0
COc1ccc(CNC(=O)Cn2ccc3cc(S(=O)(=O)N4CCCCCC4)ccc32)cc1OC | - | 0 | 0 | 0 | 0
CN(C(=O)COC(=O)c1cccnc1Nc1ccccc1F)C1CCS(=O)(=O)C1 (centres undefined) | 0 | 0 | 0 | 0 | -31
CCOC(=O)c1nnn2c1nc(N1CCN(C)CC1)c1ccccc12 | 0 | 0 | 0 | 0 | 0
CCC(C)C(NC(=O)OCc1ccccc1)C(=O)NC(Cc1ccc(O)cc1)C(=O)OC (centres undefined) | 0 | 0 | 0 | 62 | 0
Oc1ccc(CCNc2c3ccccc3nc3ccccc23)cc1O | 0 | 0 | 124 | 0 | -51
Cn1c(CSc2nc3ccccc3s2)n[nH]c1=S | -64.7 | 0 | 0 | 0 | 0
CC(C)(C)c1ccc(C(=O)NCCOc2ccccc2F)cc1 | 0 | 0 | 0 | 0 | 0
CCc1ccc(CNC(=O)CCn2c(=O)c3cccn3c3ccc(F)cc32)cc1 | - | 0 | 0 | 0 | 0
CC1CCN(S(=O)(=O)c2ccc(C(=O)N3CCCC(C(F)(F)F)C3)cc2)CC1 (centres undefined) | 0 | 0 | 0 | 0 | -33.0
COc1cc(OC)cc(C(=O)Nc2cc(-c3nc4cccnc4s3)ccc2C)c1 | - | 0 | 0 | 0 | 0
CCCCC(=O)Nc1nc2ccc3nc(C)sc3c2s1 | -80 | 0 | 0 | 0 | 0
CCN(CC)c1ccc(/C=C2/SC(=O)N(C(C)C)C2=O)o1 | -91 | 0 | 0 | 59 | 0
CCc1nc2ccccc2c(C(=O)OCC(=O)Nc2cccc(S(=O)(=O)N3CCOCC3)c2)c1C | 0 | 0 | 33 | 0 | 0
CCC(C)(C)C1CCC(=NNC(=S)Nc2ccccc2)CC1 (centres undefined) | ? | 0 | 0 | 0 | 0
O=C(c1ccccc1)N1CCN(CCc2ccncc2)CC1 | - | 0 | 0 | 0 | 0
O=S(=O)(NCc1cccs1)c1ccc(Br)cc1 | 0 | 0 | 0 | 0 | -33
Cc1ccc(S(=O)(=O)c2cn(CC(=O)Nc3ccccc3)c3cc4c(cc3c2=O)OCO4)cc1 | - | 0 | 0 | 0 | 0
CN(C)CC1CC/C(=C\c2ccc(O)cc2)C1=O (centres undefined) | -61.4 | - | 0 | - | -
COc1ccccc1C=C1SC(=S)NC1=O | 0 | - | 0 | - | -
CC(C)OC(=O)NC(C)(C)COC(=O)Nc1cccc(Cl)c1 | ? | 0 | 0 | 0 | 0
CCOC(=O)C1CCN(CC(C)(C)NS(=O)(=O)c2ccc(C)cc2)CC1 | 0 | 0 | 0 | 0 | 0
CC1CN(CCCSc2ccc(Cl)cc2)CC(C)O1 (centres undefined) | -71.1 | 0 | 0 | 0 | -
O=C(/C=C/c1cccnc1)c1ccc([N+](=O)[O-])cc1 | 0 | 0 | 0 | 0 | 0
SMILES | DRD3 antagonist | D1 PAM | DRD3 agonist | D1 ag | D1 antag
CCOc1cccc(C2c3c(oc4ccc(F)cc4c3=O)C(=O)N2c2cc(C)ccn2)c1 (centres undefined) | - | 0 | 0 | 0 | 0
CC(C)C(=O)Nc1nnc2n1CCS2 | - | 0 | 0 | 0 | 0
Cc1cccc(N2CCN(C(=O)Cn3c(C)c4cnn(-c5ccccc5)c(=O)c4c3C)CC2)c1C | - | 0 | 0 | 0 | 0
NCc1nc2cccnc2n1Cc1ccccc1Cl | - | 0 | 0 | 0 | -31
O=C(CSc1nnc(NC(=O)C2CCC2)s1)Nc1ccc(N2CCOCC2)cc1 | -72.8 | 0 | 0 | 0 | 0
COc1ccccc1CNC(=O)C(CC(C)C)N1Cc2ccccc2C1=O (centres undefined) | - | 0 | 0 | 0 | 0
C=CCc1ccccc1OCC(CN1CCCCC1)OC(C)=O (centres undefined) | ? | 0 | 0 | 0 | 0
COc1ccc(CN2CCCC(C(=O)N3CCc4ccccc4C3)C2)cc1OC (centres undefined) | -61 | 0 | 0 | 0 | 0
CCC(/C=N/NC(=O)c1ccccc1F)CC | 0 | 0 | 0 | 0 | -37
O=C(CCSc1ccc(Cl)c(Cl)c1)NC12CC3CC(CC(C3)C1)C2 | 0 | 0 | 0 | 41 | 0
CCOC(=O)c1c(-c2ccc(C)cc2)csc1NC(=O)/C(C#N)=C/c1ccc(O)c(OC)c1 | 0 | 0 | 0 | 111 | 0
CC(C)(C)c1nnc(NS(=O)(=O)c2cc(Cl)ccc2Cl)s1 | 0 | 0 | 0 | 0 | 0
CC(C)(C)c1ccc(C(=O)COC(=O)CN2C(=O)NC3(CCCC3)C2=O)cc1 | 0 | 0 | 0 | 0 | -31
O=C1[C@@H]2Cc3ccccc3CN2C(=O)N1c1cccc(F)c1 | 0 | 0 | 37 | 0 | 0
CC(=O)OC(C)OC(=O)C(C)c1ccc(-c2ccccc2)c(F)c1 (centres undefined) | - | - | 0 | - | -
CC(C)c1ccccc1OCCCCCN1CCOCC1 | -54 | - | 0 | - | -
O=S(=O)(c1ccc(SCc2ccc(Cl)cc2)nc1)N1CCCC1 | 0 | 0 | 0 | 0 | -33
O=[N+]([O-])c1ccc(C2=NN(CCO)C(=Nc3ccc(OC(F)(F)F)cc3)SC2)cc1 | -56.1 | 0 | 0 | 0 | 0
O=C(CC1N=C2c3ccccc3N=C(SCc3ccccc3Cl)N2C1=O)NCc1cccs1 (centres undefined) | - | 0 | 0 | 0 | 0
Cc1ccc(Cc2nc3ccccc3nc2SCC(=O)Nc2ccc3c(c2)OCO3)cc1 | - | 0 | 0 | 0 | 0
COc1ccccc1-c1noc(-c2ccccc2)n1 | 0 | 0 | 0 | 0 | 0
Cc1cccc(C)c1NC(=O)C(NC(=O)c1ccccn1)c1ccccc1[N+](=O)[O-] (centres undefined) | 0 | 0 | 0 | 0 | 0
CCCNC(=O)c1ccccc1N1CCN(CCCCN2C(=O)C3CCCCN3C2=O)CC1 (centres undefined) | -72 | 0 | 0 | 0 | 0
COc1ccccc1C(=O)Nc1ccccc1OCc1cc(=O)n2c(C)csc2n1 | - | 0 | 0 | 0 | 0
COc1ccc(NC(=O)CN2C(=O)COc3ccc(S(=O)(=O)Nc4ccccc4)cc32)cc1 | - | 0 | 0 | 0 | 0
SMILES | DRD3 antagonist | D1 PAM | DRD3 agonist | D1 ag | D1 antag
CCC1CCCCN1C(=O)COC(=O)c1n[nH]c2ccccc12 (centres undefined) | 0 | 0 | 0 | 0 | -
Cc1cccc(NS(=O)(=O)c2ccc(C(=O)NCC3CCCO3)cc2)c1C (centres undefined) | 0 | 0 | 0 | 0 | 0
Cc1ccc(C)c2c1CCC(=Cc1ccccc1[N+](=O)[O-])C2=O | 0 | - | 0 | - | -
CC(C)Cc1nc(S(=O)(=O)c2ccc(Cl)cc2)c(N2CCOCC2)o1 | -54 | 0 | 0 | 0 | 0
Brc1ccccc1OCCCN1CCCC1 | ? | 0 | 0 | 0 | -45
CC1=NN(C(=S)Nc2ccccc2)C(c2ccccc2)C1 (centres undefined) | ? | 0 | 0 | 0 | 0
CCN1C(=O)c2ccccc2Sc2ccc(NC(=O)Nc3cccc([N+](=O)[O-])c3C)cc21 | - | 0 | 0 | 0 | 0

Screens as filed in PubChem.
